# Source: PubChem BioAssay (Tox21)
# Records with an inconclusive call do not appear. Where a call stands in place of a potency, no number is given. Values without a mark were called inactive. The source made the active and inactive calls. Unless noted, the call rests on the fitted dose curve; in most records, active means well fitted curve in the direction sought with a large enough effect in the repeat runs; inconclusive means weak or mixed curves; inactive means no such curve, though single readings can be large; an effect the other way counts as inactive or inconclusive.
# Legend:
# [1] = biological target: Retinoic acid receptor RXR-alpha (Homo sapiens) (UniProt P19793); test: qHTS assay to identify small molecule agonists of the RXR signaling pathway (AID 1159527; calls by dose curve; further: nearly all actives have a fitted effect of over 35% in size)
# Sequence of Retinoic acid receptor RXR-alpha (Homo sapiens) (P19793 whole entry, looked up): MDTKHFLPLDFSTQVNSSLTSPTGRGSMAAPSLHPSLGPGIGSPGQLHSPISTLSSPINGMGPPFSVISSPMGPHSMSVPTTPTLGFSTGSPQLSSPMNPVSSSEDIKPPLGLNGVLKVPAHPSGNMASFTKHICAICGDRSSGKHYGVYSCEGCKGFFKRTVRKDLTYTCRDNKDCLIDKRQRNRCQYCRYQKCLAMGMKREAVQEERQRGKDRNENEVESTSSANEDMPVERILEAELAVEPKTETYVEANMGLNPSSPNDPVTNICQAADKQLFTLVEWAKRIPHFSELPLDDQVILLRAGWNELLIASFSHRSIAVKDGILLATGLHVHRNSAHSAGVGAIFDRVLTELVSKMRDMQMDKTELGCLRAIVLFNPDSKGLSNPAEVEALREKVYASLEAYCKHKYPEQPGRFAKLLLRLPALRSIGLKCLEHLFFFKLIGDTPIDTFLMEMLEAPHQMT
# Procedure, shortened: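 GeneBLAzer RXR-alpha-UAS-bla HEK 293T cells in medium with 2% charcoal-stripped FBS, pre-incubated 5 hr at 37 C, then exposed to compounds 16 hr. Beta-lactamase reporter read by FRET substrate, 2 hr room temperature, 460/530 nm emission.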
# [2] = qHTS assay to identify small molecule antagonists of the retinoid acid receptor (RAR) signaling pathway - cell viability counter screen (AID 1159551); further: nearly all actives have a fitted effect of over 35% in size
# Procedure, shortened: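 Seed C3RL4 cells; next day add compound, then retinol to 1 uM final; incubate 6 h at 37 C; add CellTiter-Glo; read luminescence after 30 min at RT.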
# [3] = qHTS assay to identify small molecule antagonists of the retinoic acid receptor (RAR) signaling pathway (AID 1159552; further: nearly all actives have a fitted effect of over 50% in size)
# Procedure, shortened: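 RARE-luc C3RL4 cells; cpds + 1 uM (final) retinol, 6 hr, 37 C/5% CO2; luciferase reagent, 30 min RT, luminescence readout. Inhibitors of retinol-driven signal scored.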
# [4] = qHTS assay to identify small molecule agonists of the RXR signaling pathway - cell viability counter screen (AID 1159529); further: nearly all actives have a fitted effect of over 50% in size; further: potency means the concentration at half of the fitted maximal effect; on activity change, negative = cytotoxicity: series mostly up to about 77 µM
# Procedure, shortened: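 RXR-alpha-UAS-bla HEK 293T cells in medium with 2% charcoal-stripped FBS were preincubated 5 hr, then exposed to compounds for 16 hr at 37 C. Viability was read as CellTiter-Glo luminescence after 30 min at room temperature.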
# [5] = qHTS assay to identify small molecule agonists of the retinoic acid receptor (RAR) signaling pathway (AID 1159553)
# Procedure, shortened: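 Activation of retinol signaling was monitored via a RARE luciferase reporter in C3RL4 cells. After 6 hr compound treatment at 37 C, detection reagent was added for 30 min at room temperature before luminescence reading.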
smiles,measurement,setting,value
CCCCCC[C@@H](CCC)C(=O)O,Potency,[1],inactive
same,outcome,[2],inactive
same,Potency,[3],inactive
O=C1OC(=O)c2cc([N+](=O)[O-])ccc21,Potency,[1],inactive
same,outcome,[2],inactive
CCN(CC)S(=O)(=O)c1ccc(C(=O)O)cc1,Potency,[4],inactive
same,outcome,[2],inactive
OCCCCCCO,Potency,[1],inactive
same,outcome,[2],inactive
same,Potency,[3],inactive
c1ccc(CCCc2ccccn2)cc1,Potency,[4],inactive
same,outcome,[2],inactive
Nc1nc2c(ncn2CCC(CO)CO)c(=O)[nH]1,Potency,[4],inactive
same,outcome,[2],inactive
COc1ccc(NC(C)=O)cc1,Potency,[1],inactive
same,outcome,[2],inactive
same,Potency,[3],inactive
Cc1c(F)cc2c(=O)c(C(=O)O)cn3c2c1CCC3C (stereo not drawn),Potency,[1],inactive
same,outcome,[2],inactive
O=C(O)c1ccccc1-c1ccc(C(F)(F)F)cc1,Potency,[4],inactive
NC(=O)c1ncn([C@@H]2O[C@H](CO)[C@@H](O)[C@H]2O)c1N,Potency,[1],inactive
same,Potency,[3],inactive
CC(C)=CCC/C(C)=C/C(=O)O,Potency,[4],inactive
Cc1ccc(Nc2ccc(O)c3c2C(=O)c2ccccc2C3=O)cc1,Potency,[4],inactive
NS(=O)(=O)c1cc(C2(O)NC(=O)c3ccccc32)ccc1Cl (stereo not drawn),Potency,[4],inactive
same,outcome,[2],inactive
CCCC(C)CO (stereo not drawn),Potency,[4],inactive
same,outcome,[2],inactive
same,Potency,[3],inactive
CC(C)COC(=O)C(C)C,Potency,[4],inactive
same,outcome,[2],inactive
same,Potency,[3],inactive
CCCCCCC(=O)OCC,Potency,[4],inactive
same,outcome,[2],inactive
same,Potency,[3],inactive
same,Potency,[5],inactive
CC(C)CCCC(C)NCCC(C)C (stereo not drawn),Potency,[4],inactive
same,outcome,[2],inactive
N[C@@H](CS)C(=O)O,Potency,[4],inactive
same,outcome,[2],inactive
CCCCC1CCCCC(=O)O1 (stereo not drawn),Potency,[4],inactive
same,outcome,[2],inactive
same,Potency,[3],inactive
O=C(O)C(O)[C@H](O)[C@@H](O)[C@H](O)[C@H](O)CO (stereo partly drawn),Potency,[4],49.5 µM (active)
same,outcome,[2],inactive
same,Potency,[3],inactive
C=C[Si](OC)(OC)OC,Potency,[4],inactive
same,outcome,[2],inactive
CCCc1ccccc1O,Potency,[4],inactive
same,outcome,[2],inactive
CC(C)(C)C(=O)/C=C/c1ccc(Cl)cc1,Potency,[4],inactive
same,outcome,[2],inactive
same,Potency,[3],inactive
same,Potency,[5],inactive
CC(=O)c1ccc(C)cc1,Potency,[4],inactive
same,outcome,[2],inactive
COc1cc(CCC(C)=O)ccc1O,Potency,[4],inactive
same,outcome,[2],inactive
same,Potency,[3],inactive
CC(C)(O)Cc1ccccc1,Potency,[4],inactive
same,outcome,[2],inactive
same,Potency,[3],inactive
same,Potency,[5],inactive
N#CC1(O)CCCCC1,Potency,[4],inactive
same,outcome,[2],inactive
CN(C)C(=O)Nc1ccccc1,Potency,[4],inactive
same,outcome,[2],inactive
same,Potency,[3],inactive
CC(=O)NC(Cc1ccccc1)C(=O)O (stereo not drawn),Potency,[4],inactive
same,outcome,[2],inactive
same,Potency,[3],inactive
O=C(O)c1cccc(C(=O)O)n1,Potency,[4],inactive
same,outcome,[2],inactive
same,Potency,[3],inactive
same,Potency,[5],inactive
NCC[C@H](O)C(=O)N[C@@H]1C[C@H](N)[C@@H](O[C@H]2O[C@H](CN)[C@@H](O)[C@H](O)[C@H]2O)[C@H](O)[C@H]1O[C@H]1O[C@H](CO)[C@@H](O)[C@H](N)[C@H]1O,"activity change, negative = cytotoxicity",[4],9.63% [at 0.29 µM]
same,"activity change, negative = cytotoxicity",[2],2.52% [at 0.349 µM]
CCC(=O)Nc1cccc(N)c1,Potency,[4],inactive
same,outcome,[2],inactive
same,Potency,[3],inactive
CCCCCCCCCCCl,Potency,[4],inactive
same,outcome,[2],inactive
CCO[Si](C)(OCC)OCC,Potency,[4],inactive
same,outcome,[2],inactive
same,Potency,[3],inactive
COc1ccc(COC=O)cc1,Potency,[4],inactive
same,outcome,[2],inactive
same,Potency,[3],inactive
C=CC(=O)N1CCOCC1,Potency,[4],inactive
same,outcome,[2],inactive
OC[C@H]1O[C@@H]2O[C@H]3[C@H](O)[C@@H](O)[C@@H](O[C@H]4[C@H](O)[C@@H](O)[C@@H](O[C@H]5[C@H](O)[C@@H](O)[C@@H](O[C@H]6[C@H](O)[C@@H](O)[C@@H](O[C@H]7[C@H](O)[C@@H](O)[C@@H](O[C@H]8[C@H](O)[C@@H](O)[C@@H](O[C@H]9[C@H](O)[C@@H](O)[C@@H](O[C@H]1[C@H](O)[C@H]2O)O[C@@H]9CO)O[C@@H]8CO)O[C@@H]7CO)O[C@@H]6CO)O[C@@H]5CO)O[C@@H]4CO)O[C@@H]3CO,Potency,[4],inactive
same,outcome,[2],inactive
same,Potency,[3],inactive
O=S(=O)(O)c1ccccc1O,Potency,[4],inactive
same,outcome,[2],inactive
same,Potency,[3],inactive
CCCCNc1ccccc1,Potency,[4],inactive
same,outcome,[2],inactive
same,Potency,[3],inactive
CNC(=O)c1c(I)c(NC(=O)CCCCC(=O)Nc2c(I)c(C(=O)O)c(I)c(C(=O)NC)c2I)c(I)c(C(=O)O)c1I,Potency,[4],inactive
same,outcome,[2],inactive
same,Potency,[3],inactive
same,Potency,[5],inactive
COCCOC(=O)CC#N,Potency,[4],inactive
same,outcome,[2],inactive
same,Potency,[3],inactive
CCCc1ccc(N)cc1,Potency,[4],inactive
same,outcome,[2],inactive
O=[N+]([O-])c1ccc(Oc2ccc([N+](=O)[O-])cc2)cc1,Potency,[4],inactive
same,outcome,[2],inactive
same,Potency,[3],inactive
CC(C)c1cccc(O)c1,Potency,[4],inactive
same,outcome,[2],inactive
COCc1ccc(COC)cc1,Potency,[4],inactive
same,outcome,[2],inactive
C#CC(C)(O)CC(C)C (stereo not drawn),Potency,[4],inactive
same,outcome,[2],inactive
same,Potency,[3],inactive
